Assay results taken from PubChem BioAssay.
For some of these results: Results with a measured potency or affinity are listed apart. The source made the active and inactive calls.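 Rule for the calls, unless noted: active = primary screen inhibitor hit that blocks the TRPC4 channel at some tested dose, yielding a dose curve; inactive = the rest.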

Experiments:
[1] = tested on: TRPC4 beta (transient receptor potential cation channel C4), mouse; assay: activators of mouse TRPC4 channel, confirmation, cell-based, Fluo4 calcium, HEK293 TRPC4beta/mu-opioid, duplicates, 10 µM (AID 2426;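 active = fluorescence ratio normalized to control raised more than 50% in primary screen plus both repeat runs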); conditions: Fluo4 calcium fluorescence, at 10 µM; hits give high values
[2] = tested on: transient receptor potential cation channel C4 beta (TRPC4), mouse; assay: activators of mouse TRPC4 channel, confirmation, cell-based, second round, Fluo4, HEK293 TRPC4beta/mu-opioid, 1 µM (AID 2461;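 active = primary screen active and over 50% activation in each of two duplicate runs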); conditions: Fluo4 calcium fluorescence, at 1 µM; hits give high values
[3] = tested on: TRPC4 (transient receptor potential cation channel C4 beta), mouse; assay: positive allosteric modulators of mouse TRPC4, confirmation, cell-based, second round, Fluo-4, HEK293 TRPC4beta/mu-opioid, 1 µM (AID 2554;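 active = primary screen hit whose fluorescence ratio, in both repeats, exceeds the weak agonist control mean by 3 SD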); conditions: DAMGO EC20, Fluo-4 calcium flux, at 1 µM; hits give high values
[4] = tested on: TRPC4 beta (transient receptor potential cation channel C4), mouse; assay: positive allosteric modulators of mouse TRPC4, confirmation, cell-based, Fluo-4, HEK293 TRPC4beta/mu-opioid (AID 2555;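 active = primary screen hit whose calcium fluorescence ratio, in both repeats, exceeds the weak agonist control mean by 3 SD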); conditions: DAMGO EC20, Fluo-4 calcium flux, at 10 µM; hits give high values
[5] = molecular target: Short transient receptor potential channel 4 (Mus musculus) (UniProt Q9QUQ5); assay: inhibitors of mouse TRPC4 channel, confirmation, cell-based, Fluo4, HEK293 TRPC4beta/mu-opioid (AID 2636;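 active = calcium signal cut by more than 3 SD below the full-agonist control yet still positive, in both repeats and the earlier primary screen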); conditions: DAMGO, Fluo4 calcium flux, at 10 µM; hits give high values
[6] = molecular target: Short transient receptor potential channel 4 (Mus musculus) (UniProt Q9QUQ5); assay: inhibitors of mouse TRPC4 channel, confirmation, cell-based, second round, Fluo4, HEK293 TRPC4beta/mu-opioid, 1 µM (AID 2637;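 active = calcium signal ratio cut to more than 3 SD under the fully stimulated control mean yet still positive, in both repeats and the primary screen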); conditions: Fluo4 calcium flux, DAMGO, at 1 µM; hits give high values
[7] = molecular target: Short transient receptor potential channel 4 (Mus musculus) (UniProt Q9QUQ5); assay: mouse TRPC4 channel activators, dose response, cell-based, HEK293 TRPC4/mu-opioid, Fluo-4 calcium (AID 434937;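 active = primary screen activator hit with a dose response curve and TRPC4 channel activation at any tested dose; inactive = no activation, no dose response, or not a primary hit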)
[8] = molecular target: Short transient receptor potential channel 4 (Mus musculus) (UniProt Q9QUQ5); assay: TRPC4 positive allosteric modulators, dose response, cell-based, HEK293 TRPC4/mu-opioid, Fluo-4 calcium, EC20 DAMGO (AID 434941;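 active = earlier screen potentiator hit that boosts the TRPC4 ion channel at some dose, with a dose response; inactive = no potentiation, no dose response, or not a prior hit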;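 note: calcium entry triggered by an EC20 dose of DAMGO at the co-expressed mu-opioid receptor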)
[9] = molecular target: Short transient receptor potential channel 4 (Mus musculus) (UniProt Q9QUQ5); assay: mouse TRPC4 channel inhibitors, dose response, cell-based, HEK293 TRPC4/mu-opioid, Fluo-4 calcium (AID 434942)
[10] = molecular target: Short transient receptor potential channel 6 (Mus musculus) (UniProt Q61143); assay: inhibition of mouse TRPC6 channel, confirmation, selectivity assay for TRPC4 inhibitor project, cell-based, HEK293, membrane potential dye, duplicate (AID 434948;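 active = active in primary screen and both duplicates, each dropping signal beyond three positive-control SD with fluorescence still positive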); conditions: HEK293 TRPC6, membrane potential dye fluorescence, at 10 µM, stimulated with maximal-effect acetylcholine; hits give high values
[11] = molecular target: Short transient receptor potential channel 6 (Mus musculus) (UniProt Q61143); assay: activation of mouse TRPC6 channel, confirmation, selectivity assay for TRPC4 activator project, cell-based, HEK293, membrane potential dye, duplicate (AID 434950;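 active = membrane potential signal rise above negative control mean plus 3 SD in both duplicates, also active in the earlier TRPC4 screen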;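 for activation: 0% = buffer only wells and 100% = acetylcholine maximal-effect wells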); conditions: HEK293 TRPC6, membrane potential fluorescence, at 10 µM; hits give high values
[12] = molecular target: Short transient receptor potential channel 6 (Mus musculus) (UniProt Q61143); assay: TRPC6 potentiation by TRPC4 potentiator hits, confirmation, selectivity assay for TRPC4 potentiator project, HEK293 cells, membrane potential dye, duplicate (AID 434952;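 active = compound raising the membrane signal above positive-control mean plus 3 SD in both repeats, and a primary screen hit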); conditions: HEK293 TRPC6, membrane potential dye fluorescence, at 10 µM, maximal acetylcholine added after compound; hits give high values
[13] = molecular target: Short transient receptor potential channel 4 (Mus musculus) (UniProt Q9QUQ5); assay: calcium flux activators in TRPC4/5HT1a cells, counter-screen for TRPC4 activator project, cell-based, second counter screen, HEK293 TRPC4/5HT1a, Fluo-4 (AID 434977;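 active = calcium signal rise above buffer-control mean plus 5 SD in both duplicates, and also a hit in the primary screen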); conditions: Fluo-4 calcium flux, at 10 µM; hits give high values
[14] = calcium flux inhibitors in TRPC4/5HT1a cells, confirmation, counter-screen for TRPC4 inhibitor project, cell-based, second counter screen, HEK293 TRPC4/5HT1a, Fluo-4 (AID 434978;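 active = primary screen active whose calcium signal fell more than 3 SD beyond the full-serotonin control mean in both duplicate plates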;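 note: serotonin given first at submaximal then at maximal dose after compound preincubation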); conditions: Fluo-4 calcium flux, at 10 µM, serotonin added to trigger calcium flux; hits give high values
[15] = tested on: TRPC4 (mouse), co-expressed with 5HT1a in HEK293; assay: calcium flux potentiators in TRPC4/5HT1a cells, confirmation, counter-screen for TRPC4 potentiator project, cell-based, second counter screen, HEK293 TRPC4/5HT1a, Fluo-4 (AID 434979;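 active = signal rise over 3 SD above mean of control wells given weak agonist, in both repeats and first screen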); conditions: Fluo-4 calcium flux, at 10 µM, serotonin added at its EC20 dose; hits give high values
[16] = calcium flux activation in mu-opioid HEK293 cells, confirmation, counter-screen for TRPC4 activator project, cell-based, HEK293 mu-opioid receptor line (AID 449723;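 active = hit in primary screen, with calcium signal over 5 SD above buffer well mean in both duplicates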;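 note: counter screen cells carry the mu-opioid receptor alone and lack TRPC4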); conditions: Fluo-4 calcium fluorescence, at 10 µM; hits give high values
[17] = calcium flux enhancement in mu-opioid HEK293 cells, confirmation, counter-screen for TRPC4 allosteric potentiator project, cell-based, HEK293 mu-opioid receptor line (AID 449724;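 active = calcium signal rise more than 3 SD above the low-dose agonist control mean, in both duplicate plates and the primary screen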); conditions: Fluo-4 calcium flux, at 10 µM, compound added before EC20 DAMGO stimulus; hits give high values

Sequence of Short transient receptor potential channel 6 (Mus musculus) (Q61143 whole entry, looked up): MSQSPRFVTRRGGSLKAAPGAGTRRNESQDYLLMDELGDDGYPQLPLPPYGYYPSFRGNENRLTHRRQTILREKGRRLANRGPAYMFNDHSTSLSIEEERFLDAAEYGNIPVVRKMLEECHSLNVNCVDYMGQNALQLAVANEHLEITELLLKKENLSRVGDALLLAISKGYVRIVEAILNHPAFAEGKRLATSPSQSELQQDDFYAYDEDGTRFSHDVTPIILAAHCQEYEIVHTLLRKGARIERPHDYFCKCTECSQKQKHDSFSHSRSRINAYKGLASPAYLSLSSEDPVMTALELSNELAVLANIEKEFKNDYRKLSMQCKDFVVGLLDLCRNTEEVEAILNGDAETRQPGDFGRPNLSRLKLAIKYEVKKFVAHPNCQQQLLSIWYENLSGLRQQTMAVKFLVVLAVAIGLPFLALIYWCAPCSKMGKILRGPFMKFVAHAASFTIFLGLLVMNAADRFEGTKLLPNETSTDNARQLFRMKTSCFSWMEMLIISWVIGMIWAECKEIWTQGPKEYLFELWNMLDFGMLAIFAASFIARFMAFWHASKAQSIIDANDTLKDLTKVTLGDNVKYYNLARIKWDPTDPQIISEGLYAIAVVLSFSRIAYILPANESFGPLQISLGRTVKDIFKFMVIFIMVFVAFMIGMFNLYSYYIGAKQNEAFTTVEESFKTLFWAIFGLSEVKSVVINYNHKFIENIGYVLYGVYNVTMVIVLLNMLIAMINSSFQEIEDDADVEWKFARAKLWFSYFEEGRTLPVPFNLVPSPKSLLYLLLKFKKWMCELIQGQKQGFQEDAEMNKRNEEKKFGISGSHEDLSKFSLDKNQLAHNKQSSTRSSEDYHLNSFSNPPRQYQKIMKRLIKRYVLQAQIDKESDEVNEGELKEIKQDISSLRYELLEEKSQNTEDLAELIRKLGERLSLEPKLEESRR
Sequence of Short transient receptor potential channel 4 (Mus musculus) (Q9QUQ5 whole entry, looked up): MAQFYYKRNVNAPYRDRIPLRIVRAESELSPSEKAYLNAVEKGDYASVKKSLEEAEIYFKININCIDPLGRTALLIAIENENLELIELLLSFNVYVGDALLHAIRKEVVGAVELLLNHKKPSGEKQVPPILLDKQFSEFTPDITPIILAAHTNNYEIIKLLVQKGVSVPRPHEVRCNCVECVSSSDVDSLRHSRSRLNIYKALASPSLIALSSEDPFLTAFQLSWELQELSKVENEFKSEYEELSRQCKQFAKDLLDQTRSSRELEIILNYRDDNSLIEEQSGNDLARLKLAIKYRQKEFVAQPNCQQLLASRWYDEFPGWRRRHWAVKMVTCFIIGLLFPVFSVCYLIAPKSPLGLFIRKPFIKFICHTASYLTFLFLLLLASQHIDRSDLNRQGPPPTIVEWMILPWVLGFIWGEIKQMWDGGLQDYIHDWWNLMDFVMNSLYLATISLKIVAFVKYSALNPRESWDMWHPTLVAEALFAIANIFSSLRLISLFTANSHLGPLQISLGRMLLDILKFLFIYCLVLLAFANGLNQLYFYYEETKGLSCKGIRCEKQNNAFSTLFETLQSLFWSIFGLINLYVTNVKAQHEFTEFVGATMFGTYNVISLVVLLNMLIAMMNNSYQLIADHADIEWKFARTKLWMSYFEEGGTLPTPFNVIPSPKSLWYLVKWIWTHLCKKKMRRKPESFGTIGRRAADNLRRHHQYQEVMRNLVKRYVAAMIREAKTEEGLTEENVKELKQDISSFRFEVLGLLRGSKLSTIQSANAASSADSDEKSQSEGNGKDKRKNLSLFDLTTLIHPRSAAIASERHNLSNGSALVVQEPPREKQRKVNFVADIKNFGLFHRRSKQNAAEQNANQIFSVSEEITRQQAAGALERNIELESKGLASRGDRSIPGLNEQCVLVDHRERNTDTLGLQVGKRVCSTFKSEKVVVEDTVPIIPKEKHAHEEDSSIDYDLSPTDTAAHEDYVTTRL

COC(=O)[C@H](Cc1ccccc1)NC(=O)c1ccc2ccccc2n1
inactive: outcome [1] | outcome [2] | outcome [3] | outcome [5] | outcome [6] | outcome [7] | outcome [8] | outcome [9] | outcome [10] | outcome [11] | outcome [12] | outcome [13] | outcome [14] | outcome [16] | outcome [17]
active: potentiation [4] 81% | potentiation [15] 59.7%

O=C(C1=C[C@H](c2ccc(C(F)(F)F)cc2)C[C@H](OCCCCO)O1)N1CCN(Cc2ccccc2)CC1
active: activation [11] 35%
inactive: outcome [1] | outcome [2] | outcome [3] | outcome [4] | outcome [5] | outcome [6] | outcome [7] | outcome [8] | outcome [9] | outcome [10] | outcome [12] | outcome [13] | outcome [14] | outcome [15] | outcome [16] | outcome [17]

CCN(CC)CCNC(=O)c1cc2c(-c3cccc(OC)c3)nn(C)c2s1
active: potentiation [15] 20.8%
inactive: outcome [1] | outcome [2] | outcome [3] | outcome [4] | outcome [5] | outcome [6] | outcome [7] | outcome [8] | outcome [9] | outcome [10] | outcome [11] | outcome [12] | outcome [13] | outcome [14] | outcome [16] | outcome [17]

O=C(NCc1cccs1)C12CC3CC(CC(C3)C1)C2
inactive: outcome [1] | outcome [2] | outcome [3] | outcome [4] | outcome [5] | outcome [6] | outcome [7] | outcome [8] | outcome [9] | outcome [10] | outcome [11] | outcome [12] | outcome [13] | outcome [14] | outcome [15] | outcome [16] | outcome [17]

CCOC(=O)C1CCN(c2nc3ccccc3nc2C(C#N)C(=O)OCCOC)CC1 (stereo not drawn)
inactive: outcome [1] | outcome [2] | outcome [3] | outcome [4] | outcome [5] | outcome [6] | outcome [7] | outcome [8] | outcome [9] | outcome [10] | outcome [11] | outcome [12] | outcome [13] | outcome [14] | outcome [15] | outcome [16] | outcome [17]

CCOC(=O)CC(NS(=O)(=O)c1ccc(OC)c(C)c1)c1cccc([N+](=O)[O-])c1 (stereo not drawn)
inactive: outcome [1] | outcome [2] | outcome [3] | outcome [4] | outcome [5] | outcome [6] | outcome [7] | outcome [8] | outcome [9] | outcome [10] | outcome [11] | outcome [12] | outcome [13] | outcome [14] | outcome [15] | outcome [16] | outcome [17]

Cc1ccc(-c2c(C(=O)N/N=C/c3ccc(OC(C)C)cc3)nnn2-c2nonc2N)cc1
active: potentiation [15] 19.3%
inactive: outcome [1] | outcome [2] | outcome [3] | outcome [4] | outcome [5] | outcome [6] | outcome [7] | outcome [8] | outcome [9] | outcome [10] | outcome [11] | outcome [12] | outcome [13] | outcome [14] | outcome [16] | outcome [17]

COc1ccc(S(=O)(=O)N2CCCCCC2)cc1C(=O)N(C)Cc1ccc(Cl)cc1Cl
active: potentiation [4] 46% | potentiation [15] 14.4% | activation [17] 2180%
inactive: outcome [1] | outcome [2] | outcome [3] | outcome [5] | outcome [6] | outcome [7] | outcome [8] | outcome [9] | outcome [10] | outcome [11] | outcome [12] | outcome [13] | outcome [14] | outcome [16]

CC(C)CN(C(=O)COC(=O)COc1ccc2ccccc2c1)c1c(N)n(Cc2ccccc2)c(=O)[nH]c1=O
inactive: outcome [1] | outcome [2] | outcome [3] | outcome [4] | outcome [5] | outcome [6] | outcome [7] | outcome [8] | outcome [9] | outcome [10] | outcome [11] | outcome [12] | outcome [13] | outcome [14] | outcome [16] | outcome [17]
active: potentiation [15] 14.7%

Cc1cc(Nc2ccc3c(c2)OCCO3)c2ccccc2n1
inactive: outcome [1] | outcome [2] | outcome [3] | outcome [4] | outcome [5] | outcome [6] | outcome [7] | outcome [8] | outcome [9] | outcome [10] | outcome [11] | outcome [12] | outcome [13] | outcome [14] | outcome [15] | outcome [16] | outcome [17]

CSCC[C@H](NC(=O)N1CCn2c1nc1ccccc12)C(=O)NCc1ccc(F)cc1
inactive: outcome [1] | outcome [2] | outcome [3] | outcome [5] | outcome [6] | outcome [7] | outcome [8] | outcome [9] | outcome [10] | outcome [11] | outcome [12] | outcome [13] | outcome [14] | outcome [15] | outcome [16] | outcome [17]
active: potentiation [4] 27%

O=C(/C=C/c1ccc(Cl)cc1)N(Cc1ccccc1)C1CCS(=O)(=O)C1 (stereo not drawn)
active: potentiation [15] 15.5%
inactive: outcome [1] | outcome [2] | outcome [3] | outcome [4] | outcome [5] | outcome [6] | outcome [7] | outcome [8] | outcome [9] | outcome [10] | outcome [11] | outcome [12] | outcome [13] | outcome [14] | outcome [16] | outcome [17]

CC[n+]1c(/C=C/Nc2ccccc2)sc2ccccc21
inactive: outcome [1] | outcome [2] | outcome [3] | outcome [4] | outcome [5] | outcome [6] | outcome [7] | outcome [8] | outcome [9] | outcome [10] | outcome [11] | outcome [12] | outcome [13] | outcome [14] | outcome [15] | outcome [16] | outcome [17]

Fc1ccc(CN2C3=NCCCN3c3ccccc32)cc1
inactive: outcome [1] | outcome [2] | outcome [3] | outcome [4] | outcome [5] | outcome [6] | outcome [7] | outcome [8] | outcome [9] | outcome [10] | outcome [11] | outcome [12] | outcome [13] | outcome [14] | outcome [15] | outcome [16] | outcome [17]
